Results filed as inconclusive are left out. Activity calls are given as the source filed them. Unless noted, calls follow the shape of the full dose curve.
Experiments:
[1] = Nuclear factor erythroid 2-related factor 2/antioxidant responsive element (Nrf2/ARE) small molecule agonists: qHTS cell viability counter screen in human keratinocytes (AID 1919968; active = well fitted curve in the direction sought with a large enough effect in the repeat runs; an effect the other way counts as inactive or inconclusive; also: nearly all actives have a fitted effect of over 55% in size)
Outline: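 After a 5 h attachment period, ARE-reporter keratinocytes were dosed with compounds in DMSO and then cultured 23 h at 37 C. Cell viability came from CellTiter-Fluor signal read after a further 1 h.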

[2] = target: Gonadotropin-releasing hormone receptor (Homo sapiens) (UniProt P30968); assay: Human gonadotropin-releasing hormone receptor (GnRHR) small molecule agonists, calcium flux assay in GnRHR-HEK293 cells (AID 1920063); also: nearly all actives have a fitted effect of over 35% in size
Outline: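 We seeded human GnRHR-expressing HEK293 cells for 18 hours, loaded them with calcium dye for an hour at 37 C, added test compounds, and recorded fluorescence intensity kinetically for three minutes.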

[3] = target: KiSS-1 receptor (Homo sapiens) (UniProt Q969F8); assay: Human kisspeptin (KISS1R) small molecule agonists, calcium flux assay in KISS1R-HEK293 cells (AID 1920064; active = well fitted curve in the direction sought with a large enough effect in the repeat runs; an effect the other way counts as inactive or inconclusive)
Outline: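 Kinetic calcium assay, 1 s sampling over 3 min at Ex/Em 480/540, in HEK293 cells engineered with human KISS1R; compounds delivered in DMSO after 1 h dye loading.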

[4] = G protein-coupled receptor (GPCR) small molecule agonists, calcium flux assay: HEK293 wild type cell line counter screen (AID 1920065)
Outline: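 Calcium-sensitive dye, loaded 1 h at 37 C into cells cultured 18 h, reports compound-evoked calcium release as fluorescence (Ex/Em 480/540), measured over 3 min. Agonist mode; 15-point titrations, triplicate.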

[5] = p53 small molecule agonists, cell-based qHTS assay with human liver microsomes (AID 1963577)
Outline: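 Compounds act here after metabolic activation: human liver microsomes and NADPH, both at 0.5 mg/mL final, were co-added to p53RE-bla cells. Incubation ran 16 h at 37 C, followed by LiveBLAzer detection.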

[6] = p53 small molecule agonists, cell-based qHTS assay with rat liver microsomes (AID 1963578)
Outline: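 Read-out is beta-lactamase reporter fluorescence (LiveBLAzer, 2 h, room temperature, dark) in p53RE-bla cells treated 16 h at 37 C with compound, rat liver microsomes and NADPH, both 0.5 mg/mL final.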

[7] = p53 small molecule agonists, cell-based qHTS assay with human liver microsomes: qHTS cell viability counter screen (AID 1963579); also: nearly all actives have a fitted effect of over 45% in size
Outline: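 Cells carrying the p53 response-element beta-lactamase reporter are treated for 16 h at 37 C with test compounds in the presence of human liver microsomes and NADPH (both 0.5 mg/mL final); ATP-based CellTiter-Glo luminescence then reports viability.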

[8] = p53 small molecule agonists, cell-based qHTS assay with rat liver microsomes: qHTS cell viability counter screen (AID 1963580); also: nearly all actives have a fitted effect of over 45% in size
Outline: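 p53RE-bla HCT-116 cells (4,000/well) rested 5 h at 37 C, then given Tox21 compounds in DMSO with rat liver microsomes (0.5 mg/mL final) plus NADPH (0.5 mg/mL final) for 16 h at 37 C. Viability read by CellTiter-Glo luminescence after 30 min at room temperature.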

[9] = p53 small molecule agonists, cell-based qHTS assay: qHTS cell viability counter screen (AID 1963581); also: nearly all actives have a fitted effect of over 45% in size
Outline: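 Following 5 h attachment, HCT-116 p53RE-bla cells took up compound for 16 h at 37 C; the reporter was read with B/G FRET substrate (2 h RT), and viability then via CellTiter-Glo ATP luminescence.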

[10] = target: 5-hydroxytryptamine receptor 2A (Homo sapiens) (UniProt P28223); assay: 5-hydroxytryptamine receptor 2A (HTR2A) small molecule antagonists, cell-based qHTS assay (AID 1963586); also: nearly all actives have a fitted effect of over 45% in size
Outline: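 Antagonist-mode intracellular calcium assay: DOI (4 nM) added after 5 min compound pre-incubation at room temperature to dye-loaded HTR2A-CHO cells. Fluorescence followed for 3 min, sampled every second.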

[11] = target: 5-hydroxytryptamine receptor 2A (Homo sapiens) (UniProt P28223); assay: 5-hydroxytryptamine receptor 2A (HTR2A) small molecule agonists, cell-based qHTS assay (AID 1963587); also: nearly all actives have a fitted effect of over 30% in size
Outline: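 HTR2A-CHO cells, plated 18 h at 37 C/5% CO2, dye-loaded 1 h at 37 C; compounds in DMSO added by pin tool (agonist mode). Intracellular calcium flux read as kinetic fluorescence on FDSS over 2 min at 1 s intervals.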

[12] = target: Muscarinic acetylcholine receptor M1 (Homo sapiens) (UniProt P11229); assay: Cholinergic receptor muscarinic 1 (CHRM1) small molecule antagonists, cell-based qHTS assay (AID 1963588); also: nearly all actives have a fitted effect of over 40% in size
Outline: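 CHRM1-CHO calcium-flux assay, antagonist mode. Cells were seeded 18 h, dye-loaded 1 h at 37 C and given compound for 5 min at RT, then acetylcholine was added at 50nM. FDSS fluorescence was read 3 min; 15 concentrations, three runs.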

[13] = target: Muscarinic acetylcholine receptor M1 (Homo sapiens) (UniProt P11229); assay: Cholinergic receptor muscarinic 1 (CHRM1) small molecule agonists, cell-based qHTS assay (AID 1963589); also: nearly all actives have a fitted effect of over 35% in size
Outline: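 Measures agonist-induced intracellular calcium rise. Stable human CHRM1 CHO line, 1 h dye load at 37 C, compounds from DMSO, kinetic fluorescence read.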

[14] = cAMP Responsive Elements (CRE) small molecule agonists, cell-based qHTS assay (AID 1963590)
Outline: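 A CRE-responsive beta-lactamase reporter in HEK 293T cells was used. Treatment ran 3 h at 37 C; detection used LiveBLAzer B/G FRET substrate for 2 h at room temperature.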

[15] = cAMP Responsive Elements (CRE) small molecule antagonists, cell-based qHTS assay (AID 1963591; active = well fitted inhibition curve with a large enough effect in the signal ratio in the repeat runs, not every such curve was filed as active; the % refers to the signal ratio)
Outline: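 HEK293T cells carrying a CRE-driven beta-lactamase reporter receive compound and NKH477 (0.25 uM final) for 3 h. Fluorescence from LiveBLAzer B/G FRET substrate is read after 2 h at room temperature.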

[16] = target: Beta-2 adrenergic receptor (Homo sapiens) (UniProt P07550); assay: Adrenergic beta2 receptor (ADRB2) small molecule antagonists, cell-based qHTS assay (AID 1963592); also: series mostly up to about 92 µM; nearly all actives have a fitted effect of over 50% in size
Outline: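 Cells (CHO, stable ADRB2 overexpression) incubated 18-20hr at 37C; compounds added from DMSO; agonist mix (1nM isoproterenol, 100uM IBMX, 25uM Ro-20-1724) added; 0.5hr RT; d2-cAMP and anti-cAMP-cryptate added; 1hr RT; 665/615 nm read.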

[17] = target: D(2) dopamine receptor (Homo sapiens) (UniProt P14416); assay: Dopamine D2 receptor (DRD2) small molecule agonists, cell-based qHTS assay (AID 1963594); also: nearly all actives have a fitted effect of over 35% in size
Outline: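 HEK293 cells stably expressing DRD2 were cultured 24 h at 37 C, then given Ro20-1724 (0.1 mM final) and compounds for 10 min at room temperature. NKH477 (200nM) was then added for 30 min. cAMP was read by HTRF.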

[18] = target: D(2) dopamine receptor (Homo sapiens) (UniProt P14416); assay: Dopamine D2 receptor (DRD2) small molecule antagonists, cell-based qHTS assay (AID 1963595; active = well fitted inhibition curve with a large enough effect in the signal ratio in the repeat runs, with a control signal flat; the % refers to the signal ratio)
Outline: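 In this cell-based antagonist screen, compounds act for 10 min at room temperature before a 30 min challenge with 12 nM quinpirole and 200 nM NKH477. cAMP is quantified by HTRF competition in DRD2-HEK293 cells containing 0.1 mM Ro20-1724.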

[19] = p53 small molecule agonists, cell-based qHTS assay (AID 1963582; active = well fitted activation curve with a large enough effect in the signal ratio in the repeat runs, not every such curve was filed as active; the % refers to the signal ratio)
Outline: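 In this cell-based concentration-response screen, a p53 response element drives beta-lactamase; cells received DMSO-borne compounds after 5 h culture and were incubated a further 16 h before FRET substrate development.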

[20] = target: Beta-2 adrenergic receptor (Homo sapiens) (UniProt P07550); assay: Adrenergic beta2 receptor (ADRB2) small molecule agonists, cell-based qHTS assay (AID 1963593);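 also: CHO cells stably overexpressing human ADRB2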
Outline: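 CHO cells stably over-expressing ADRB2 were plated overnight at 37C, then dosed with compounds plus a stimulation mix containing 100uM IBMX and 25uM Ro-20-1724 for 0.5hr at room temperature. cAMP was measured by HTRF competition, 1hr.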

Measured: Potency

Sequence of Gonadotropin-releasing hormone receptor (Homo sapiens) (P30968 whole entry, looked up): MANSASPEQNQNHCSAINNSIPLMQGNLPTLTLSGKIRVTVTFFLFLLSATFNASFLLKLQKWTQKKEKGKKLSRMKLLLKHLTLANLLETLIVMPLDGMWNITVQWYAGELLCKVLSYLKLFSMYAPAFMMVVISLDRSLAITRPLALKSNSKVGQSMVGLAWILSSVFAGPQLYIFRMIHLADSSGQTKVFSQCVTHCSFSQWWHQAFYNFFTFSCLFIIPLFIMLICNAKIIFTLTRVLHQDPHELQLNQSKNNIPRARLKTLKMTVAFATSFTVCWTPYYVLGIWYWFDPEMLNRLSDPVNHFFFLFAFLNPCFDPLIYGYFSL
Sequence of KiSS-1 receptor (Homo sapiens) (Q969F8 whole entry, looked up): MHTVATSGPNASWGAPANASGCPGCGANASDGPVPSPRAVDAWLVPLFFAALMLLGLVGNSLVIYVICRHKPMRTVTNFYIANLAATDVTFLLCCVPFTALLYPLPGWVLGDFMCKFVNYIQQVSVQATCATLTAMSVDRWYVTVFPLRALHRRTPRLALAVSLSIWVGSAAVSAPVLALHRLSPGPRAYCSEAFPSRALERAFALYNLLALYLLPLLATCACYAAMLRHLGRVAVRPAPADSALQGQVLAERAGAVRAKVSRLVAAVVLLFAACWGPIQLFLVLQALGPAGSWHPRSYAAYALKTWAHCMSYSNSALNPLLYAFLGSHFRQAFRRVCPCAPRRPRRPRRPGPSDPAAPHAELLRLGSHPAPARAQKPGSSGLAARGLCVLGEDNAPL
Sequence of Muscarinic acetylcholine receptor M1 (Homo sapiens) (P11229 whole entry, looked up): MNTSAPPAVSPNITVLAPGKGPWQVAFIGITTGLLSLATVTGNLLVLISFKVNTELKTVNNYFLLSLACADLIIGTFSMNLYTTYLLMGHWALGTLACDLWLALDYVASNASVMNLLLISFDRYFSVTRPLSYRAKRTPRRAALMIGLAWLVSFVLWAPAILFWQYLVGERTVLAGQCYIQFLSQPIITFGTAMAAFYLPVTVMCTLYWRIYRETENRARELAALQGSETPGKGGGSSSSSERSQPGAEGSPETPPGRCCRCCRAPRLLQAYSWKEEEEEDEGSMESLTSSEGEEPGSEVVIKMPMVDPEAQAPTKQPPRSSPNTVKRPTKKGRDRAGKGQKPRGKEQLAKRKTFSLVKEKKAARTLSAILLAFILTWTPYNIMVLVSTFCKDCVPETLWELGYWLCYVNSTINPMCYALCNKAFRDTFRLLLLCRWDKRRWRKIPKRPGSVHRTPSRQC
Sequence of 5-hydroxytryptamine receptor 2A (Homo sapiens) (P28223 whole entry, looked up): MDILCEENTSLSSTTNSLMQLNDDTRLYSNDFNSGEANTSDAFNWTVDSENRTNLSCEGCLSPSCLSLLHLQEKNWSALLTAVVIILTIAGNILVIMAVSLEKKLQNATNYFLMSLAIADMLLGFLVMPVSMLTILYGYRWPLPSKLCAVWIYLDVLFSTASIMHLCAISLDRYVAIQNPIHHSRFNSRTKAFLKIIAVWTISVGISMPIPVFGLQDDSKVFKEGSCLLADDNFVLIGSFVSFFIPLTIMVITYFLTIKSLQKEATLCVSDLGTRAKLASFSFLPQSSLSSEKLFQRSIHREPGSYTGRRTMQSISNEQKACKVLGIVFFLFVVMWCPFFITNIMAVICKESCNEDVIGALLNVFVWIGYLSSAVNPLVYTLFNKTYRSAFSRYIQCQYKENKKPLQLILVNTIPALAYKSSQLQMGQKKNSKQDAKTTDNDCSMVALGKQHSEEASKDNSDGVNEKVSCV
Sequence of D(2) dopamine receptor (Homo sapiens) (P14416 whole entry, looked up): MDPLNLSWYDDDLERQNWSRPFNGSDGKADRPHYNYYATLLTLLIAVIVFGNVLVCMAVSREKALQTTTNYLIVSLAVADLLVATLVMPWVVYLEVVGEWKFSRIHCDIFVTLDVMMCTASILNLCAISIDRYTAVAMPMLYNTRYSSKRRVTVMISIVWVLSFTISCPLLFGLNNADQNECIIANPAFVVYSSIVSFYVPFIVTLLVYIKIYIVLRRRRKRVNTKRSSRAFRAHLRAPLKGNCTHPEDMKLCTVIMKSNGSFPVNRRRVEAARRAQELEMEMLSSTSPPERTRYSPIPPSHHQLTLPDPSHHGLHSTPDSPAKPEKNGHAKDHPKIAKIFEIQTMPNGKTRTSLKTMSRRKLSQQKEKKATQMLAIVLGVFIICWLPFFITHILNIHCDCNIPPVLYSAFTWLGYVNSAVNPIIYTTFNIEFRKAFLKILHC
Sequence of Beta-2 adrenergic receptor (Homo sapiens) (P07550 whole entry, looked up): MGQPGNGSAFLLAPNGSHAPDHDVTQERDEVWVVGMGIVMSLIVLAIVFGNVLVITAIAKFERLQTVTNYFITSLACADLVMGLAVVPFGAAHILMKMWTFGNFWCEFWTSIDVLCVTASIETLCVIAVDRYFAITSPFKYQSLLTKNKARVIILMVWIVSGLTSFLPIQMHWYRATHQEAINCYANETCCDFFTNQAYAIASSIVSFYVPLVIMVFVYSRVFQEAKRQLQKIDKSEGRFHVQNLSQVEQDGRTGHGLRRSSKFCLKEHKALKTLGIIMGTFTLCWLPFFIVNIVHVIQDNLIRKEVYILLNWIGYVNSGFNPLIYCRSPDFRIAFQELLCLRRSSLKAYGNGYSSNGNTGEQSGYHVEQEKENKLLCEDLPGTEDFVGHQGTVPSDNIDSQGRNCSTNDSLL

BrCC(Br)(Br)Br
not listed: [19] | [20]
inactive: all other assays above

O=C1CC[C@@]2(O)[C@H]3Cc4ccc(O)c5c4[C@@]2(CCN3CC2CC2)[C@H]1O5
not listed: [10] | [11] | [12] | [13]
inactive: all other assays above

CCCCCCBr
not listed: [10] | [12] | [16] | [20]
inactive: all other assays above

Clc1cc(C(Cl)(Cl)Cl)cnc1Cl
not listed: [20]
inactive: all other assays above

CC1(C(=O)Nc2ccc(O)c(Cl)c2Cl)CCCCC1
not listed: [11] | [14] | [15] | [20]
inactive: all other assays above

O=C(N[C@H]1CN2CCC1CC2)c1cc2ccoc2cn1
not listed: [10] | [11] | [12] | [15] | [20]
inactive: all other assays above

Cn1c(CCCC(=O)O)nc2cc(N(CCCl)CCCl)ccc21
not listed: [15] | [20]
inactive: all other assays above

CC(=O)OC(c1ccccc1)C(Cl)(Cl)Cl (configuration not stated)
not listed: [10]
inactive: all other assays above

Source: PubChem BioAssay (Tox21)
